According to PubChem BioAssay (NCATS):
Inconclusive results are not listed. A call without a number means that no potency is given here. Unmarked numbers belong to inactive results. Activity calls are given as the source filed them. Calls follow the shape of the dose curve; as a rule, active = well fitted curve in the direction sought with a large enough effect; inconclusive = small, poorly fitted or top-dose-only effect, or another doubt; inactive = no such curve, though single readings can be large; an effect the other way counts as inactive or inconclusive.

Experiments:
MKL-2 = test: qHTS assay to identify novel small-molecules to repurpose for Merkel cell carcinoma treatment (AID 1296009); conditions: MCC and control cell lines, CellTiter-Glo viability, 72 h; series mostly up to 46 µM; also: nearly all actives have a fitted effect of over 60% in size
Outline: (§1)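 Cell viability measured by CellTiter-Glo following 72 hr compound treatment at 37 degree celsius, with NPC and MIPE libraries tested in 8- and 11-point concentration series.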

UISO = test: as above; conditions: MCC and control cell lines, CellTiter-Glo viability, 72 h; series mostly up to 46 µM
Outline: as §1

C33A = test: Primary qHTS to identify gynecologic anti-cancer compounds using libraries of approved drugs and bioactive compounds (AID 1345084); conditions: Gynecologic cancer cell panel viability, ATPlite luminescence, 48 h; series mostly up to 57.5 µM; also: nearly all actives have a fitted effect of over 55% in size
Outline: (§2)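 Cells, 1,000 per well, were allowed to settle for 16 h at 37 C before compound addition. Five concentrations were tested for 48 h, and viability was read by ATPlite luminescence after 15 min at room temperature.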

Es-2 = test: as above; conditions: Gynecologic cancer cell panel viability, ATPlite luminescence, 48 h; series mostly up to 57.5 µM
Outline: as §2

HeLa = test: as above; conditions: Gynecologic cancer cell panel viability, ATPlite luminescence, 48 h; series mostly up to 57.5 µM
Outline: as §2

WaGa = test: qHTS assay to identify novel small-molecules to repurpose for Merkel cell carcinoma treatment (AID 1296009); conditions: MCC and control cell lines, CellTiter-Glo viability, 72 h; series mostly up to 46 µM; also: nearly all actives have a fitted effect of over 60% in size
Outline: as §1

NIH3T3 = test: as above; conditions: MCC and control cell lines, CellTiter-Glo viability, 72 h; series mostly up to 44.8 µM
Outline: as §1

CAOV3 = test: Primary qHTS to identify gynecologic anti-cancer compounds using libraries of approved drugs and bioactive compounds (AID 1345084); conditions: Gynecologic cancer cell panel viability, ATPlite luminescence, 48 h; series mostly up to 57.5 µM; also: nearly all actives have a fitted effect of over 55% in size
Outline: as §2

CASKI = test: as above; conditions: Gynecologic cancer cell panel viability, ATPlite luminescence, 48 h; series mostly up to 57.5 µM
Outline: as §2

MKL-1 = test: qHTS assay to identify novel small-molecules to repurpose for Merkel cell carcinoma treatment (AID 1296009); conditions: MCC and control cell lines, CellTiter-Glo viability, 72 h; series mostly up to 46 µM; also: nearly all actives have a fitted effect of over 60% in size
Outline: as §1
Potency is read from the fitted curve at half-maximal effect.

CO[C@H]1/C=C\O[C@@]2(C)Oc3c(C)c(O)c4c(O)c(c5c(nc6cc(C)ccn65)c4c3C2=O)NC(=O)C(C)=CC=C[C@H](C)[C@H](O)[C@@H](C)[C@@H](O)[C@@H](C)[C@H](OC(C)=O)[C@H]1C
Potency (MKL-2): inactive | Potency (UISO): inactive

CCc1cccc(CC)c1NC(=O)N1Cc2[nH]nc(NC(=O)c3ccc(N4CCN(C)CC4)cc3)c2C1
Potency (MKL-2): inactive | Potency (UISO): inactive | Potency (C33A): inactive | Potency (Es-2): inactive | Potency (HeLa): 3.16 µM (active)

NC[C@H]1O[C@H](O[C@@H]2[C@@H](O)[C@@H](O[C@H]3O[C@H](CO)[C@@H](O)[C@H](N)[C@@H]3O)[C@H](N)C[C@@H]2N)[C@H](O)[C@@H](O)[C@H]1O
Potency (MKL-2): inactive | Potency (UISO): inactive | Potency (WaGa): inactive

COc1cc2nc(-c3cc(F)ccc3O)nc(N[C@@H]3CNC[C@@H]3C(C)(C)O)c2cc1OC
Potency (MKL-2): 9.35 µM (active)

CN(C)CCOc1ccc(-c2nc(-c3ccc4c(c3)CCC4=NO)c(-c3ccncc3)[nH]2)cc1
Potency (MKL-2): 14.8 µM (active) | Potency (UISO): inactive

CN1C(=O)C[C@H](C(=O)N[C@@H](Cc2cnc[nH]2)C(=O)N2CCC[C@@H]2C(N)=O)NC1=O
Potency (MKL-2): 6.62 µM (active) | Potency (NIH3T3): inactive | Potency (WaGa): 20.9 µM (active)

Cc1ccc(NC(=O)Nc2cc(C(F)(F)F)ccc2F)cc1Nc1ccc2c(c1)NC(=O)C2=Cc1ccc[nH]1
Potency (MKL-2): inactive | Potency (UISO): 18.7 µM (active)

CNC(=O)c1cc(Oc2ccc(NC(=O)Nc3ccc(Cl)c(C(F)(F)F)c3)c(F)c2)ccn1
Potency (MKL-2): 16.6 µM (active) | Potency (UISO): 5.9 µM (active) | Potency (WaGa): 18.7 µM (active) | Potency (CAOV3): inactive | Potency (CASKI): inactive | Potency (Es-2): inactive | Potency (HeLa): inactive

Clc1ccc(C2(c3ccc(-c4cn[nH]c4)cc3)CCNCC2)cc1
Potency (MKL-2): inactive

Cc1cccc(Nc2nc(N[C@@H]3CCCC[C@H]3N)ncc2C(N)=O)c1
Potency (MKL-2): inactive | Potency (UISO): inactive | Potency (WaGa): inactive

O=C(C=Cc1ccc(O)cc1)c1ccc(O)cc1O
Potency (MKL-1): inactive | Potency (WaGa): inactive

O=C(Nc1cccc2c(=O)cc(-c3nn[nH]n3)oc12)c1ccc(OCCCCc2ccccc2)cc1
Potency (MKL-1): inactive | Potency (WaGa): inactive | Potency (C33A): inactive | Potency (CAOV3): inactive | Potency (CASKI): inactive | Potency (HeLa): inactive

NS(=O)(=O)c1ccc(Nc2nc(OCC3CCCCC3)c3[nH]cnc3n2)cc1
Potency (MKL-2): inactive | Potency (UISO): 2.35 µM (active) | Potency (C33A): inactive | Potency (CASKI): inactive | Potency (Es-2): inactive | Potency (HeLa): inactive

O=C(c1ccc(C=Cc2n[nH]c3ccccc23)cc1)N1CCNCC1
Potency (MKL-2): inactive

CCOC(=O)N1CCN([N+]([O-])=NOc2cc(ON=[N+]([O-])N3CCN(C(=O)OCC)CC3)c([N+](=O)[O-])cc2[N+](=O)[O-])CC1
Potency (MKL-2): 23.5 µM (active) | Potency (NIH3T3): inactive

Cc1ccc2c(c1)C(=O)[C@]1(O)CCN(c3ccccc3)C1=N2
Potency (MKL-2): inactive | Potency (UISO): inactive | Potency (C33A): inactive | Potency (CAOV3): inactive | Potency (CASKI): inactive | Potency (Es-2): inactive | Potency (HeLa): inactive

NCc1c[nH]c(=S)n1[C@H]1CCc2c(F)cc(F)cc2C1
Potency (MKL-2): 20.9 µM (active)

CCCCCCOC(=O)N=C(N)c1ccc(NCc2nc3cc(C(=O)N(CCC(=O)OCC)c4ccccn4)ccc3n2C)cc1
Potency (MKL-2): inactive | Potency (UISO): inactive | Potency (WaGa): inactive

C[C@@H]1[C@H](C)CC[C@]2(C(=O)O)CC[C@]3(C)C(=CC[C@@H]4[C@@]5(C)CC[C@H](O)C(C)(C)[C@H]5CC[C@]43C)[C@@H]12
Potency (MKL-2): inactive | Potency (NIH3T3): inactive

CCC[C@H](Nc1nc(-c2ccc(NC(=O)NCC)c(OC)c2)ncc1C)c1cccnc1
Potency (MKL-2): 0.0187 µM (active)

CN(C)S(=O)(=O)c1ccc2c(c1)C(=Cc1cc3c([nH]1)CCCC3)C(=O)N2
Potency (MKL-2): inactive | Potency (UISO): inactive | Potency (WaGa): inactive

Cc1ccc(S(=O)(=O)OCC(=O)Nc2ccc(C(=O)O)c(O)c2)cc1
Potency (MKL-2): inactive | Potency (UISO): inactive

CCC(=O)N1CCN(c2ccc(-n3c(=O)ccc4cnc5ccc(-c6cnc7ccccc7c6)cc5c43)cc2C(F)(F)F)CC1
Potency (MKL-2): inactive | Potency (UISO): 0.0469 µM (active) | Potency (WaGa): inactive | activity change, negative = cytotoxicity (CAOV3): -22.6% [at 11.6 µM] | Potency (Es-2): 0.141 µM (active)

CC(C)n1c(C=C[C@H](O)C[C@H](O)CC(=O)O)c(-c2ccc(F)cc2)c2ccccc21
Potency (MKL-2): 7.43 µM (active) | Potency (UISO): 10.5 µM (active) | Potency (WaGa): 18.7 µM (active)

NC(=O)c1noc([C@H](CCCC2CCCCC2)CC(=O)NO)n1
Potency (MKL-1): 16.6 µM (active) | Potency (UISO): 14.8 µM (active) | Potency (C33A): inactive | Potency (CASKI): inactive | Potency (Es-2): inactive | Potency (HeLa): inactive

CC1(C)C(N(O)C(=O)Nc2ccc(Cl)cc2)N(c2ccc(Cl)cc2)C(=O)N1CC(=O)NN=CC=Cc1ccc([N+](=O)[O-])o1 (stereo not given)
Potency (MKL-2): 23.5 µM (active) | Potency (UISO): inactive

COc1cc2nccc(Oc3ccc(NC(=O)Nc4ccc(F)cc4F)c(F)c3)c2cc1OC
Potency (MKL-2): inactive | Potency (UISO): inactive | Potency (WaGa): inactive

c1cc(OCCN2CCCCC2)cc(-c2n[nH]c3ccc(-c4ncn[nH]4)cc23)c1
Potency (MKL-1): inactive | Potency (WaGa): 18.7 µM (active) | Potency (C33A): inactive | Potency (CAOV3): inactive | Potency (CASKI): inactive | Potency (Es-2): inactive | Potency (HeLa): inactive

COc1c(C)cnc(Cn2cnc3c(Cl)nc(N)nc32)c1C
Potency (MKL-2): inactive | Potency (UISO): 0.743 µM (active) | Potency (WaGa): 0.209 µM (active)

CN1CCc2c(n(Cc3ccc(C(=O)NO)cc3)c3ccccc23)C1
Potency (MKL-2): 14.8 µM (active) | Potency (UISO): inactive | Potency (WaGa): 18.7 µM (active) | Potency (C33A): inactive | Potency (CAOV3): inactive | Potency (CASKI): inactive
